Screening data: PubChem BioAssay, several laboratories
Only some compounds are listed: those with a hit (about 1.5% of all), similar ones and a draw of the others.
STK33 inh: inhibitors of human STK33 kinase. Q9BYT3. purified STK33, MBP phosphorylation, ADP-Glo luminescence. actives 0.073% (n = 320,000). inhibition, % at 10 µM;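 active means inhibition at or above 25%, using the most active replicate where run in duplicate; inactive means inhibition below 25%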
PP1 inh: counter-screen for PP5 inhibitors: inhibitors of human PP1-alpha; P62136; purified PP1alpha, OMFP fluorescence; inhibition, % at 6.7 µM; actives 0.9% (n = 320,000);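 active means inhibition above the mean inhibition of all tested compounds plus 3 SD, computed separately for each screening campaign, cut at about 15% in these data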
Dyrk1A ADPGlo: Dyrk1A (rat) kinase inhibition. Q63470. inhibition, % at 12.5 µM. AID 504441. actives 0.43% (n = 310,000). ADP-Glo luminescence, NFATc1 peptide; in the data active means inhibition above about 50%;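 further: plate controls were vehicle with enzyme for no effect and no enzyme for full effect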
HIF act: HIF pathway transcriptional activation. AID 1910. actives 0.32% (n = 300,000). activation, % at 7.5 µM (by protocol). U2OS HRE-luciferase reporter, luminescence; normalized: DMSO 0%, desferrioxamine 100%;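 active means mean activation of at least 10% of the iron chelator positive control signal, with at least half of replicates also reaching 10%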
PP5 primary: inhibitors of human protein phosphatase 5 (PP5). P53041. purified PP5c, OMFP substrate fluorescence. inhibition, % at 6.7 µM. actives 0.18% (n = 320,000). AID 1987;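 active means inhibition above the campaign's mean inhibition across all tested compounds plus 3 SD, cut at about 9.5% in these data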;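 further: 0% = DMSO only and 100% = 100 µM cantharidin control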
PP5 conf: confirmation of human PP5 phosphatase inhibitors; shares compounds with PP5 primary; Purified PP5, fluorogenic phosphatase substrate, fluorescence; inhibition, % at 6.7 µM; actives 22% (n = 460); AID 2331; in the data active means inhibition above about 9.5%
PP1 inh counter: inhibits human PP1 phosphatase in PP5 counter-screen; shares compounds with PP5 primary; PP1 enzyme, fluorescent phosphatase substrate; inhibition, % at 6.7 µM; actives 4% (n = 460); in the data active means inhibition above about 16%
* hit, by the source's call.

Screening C=C(C)C1CC=C(C)/C(=N/NC(=O)CNc2ccc(OCC)cc2)C1 (stereo not drawn) returned STK33 inh -0.7, PP1 inh 7.1, Dyrk1A ADPGlo 30.7, HIF act -0.3, PP5 primary 9.6*, PP5 conf -0.4 and PP1 inh counter 5.8.
Cc1snc(S(=O)(=O)/C(C#N)=N/Nc2ccc(C(F)(F)F)cc2)c1C#N was read as STK33 inh 0.5, PP1 inh 6.2, Dyrk1A ADPGlo 3.9, HIF act 0.5, PP5 primary 10.3*, PP5 conf 7.3 and PP1 inh counter 11.8.
`O=P(O)(Cc1ccccc1)Cc1ccccc1` gave STK33 inh -1.1, PP1 inh -1.2, Dyrk1A ADPGlo 4.4, HIF act -1.2 and PP5 primary 0.8.
For O=C1C(c2ccccc2)=[N+]([O-])c2ccccc21 the results were STK33 inh 0.1, PP1 inh -3.3, Dyrk1A ADPGlo 4.7, HIF act 0.6, PP5 primary 10.3*, PP5 conf 36.0* and PP1 inh counter 87.6*.
O=C1C(O)=C(O)C(=O)c2ccccc21 was read as STK33 inh 1.5, PP1 inh 6.0, Dyrk1A ADPGlo 38.4, PP5 primary 13.2*, PP5 conf 14.2* and PP1 inh counter 28.0*.
`O=C(CC1SC(N2CCCC2)=NC1=O)Nc1ccc(C(=O)Nc2ncccc2O)cc1` (stereo not drawn) gave STK33 inh -0.9, PP1 inh -2.9, Dyrk1A ADPGlo -0.2, HIF act 20.4* and PP5 primary -0.9.
CCOc1cc(-c2cc(-c3ccc(C)cc3)nc(N)c2C#N)ccc1O was read as STK33 inh 2.0, PP1 inh 1.0, Dyrk1A ADPGlo -1.3, HIF act -0.8, PP5 primary 9.7*, PP5 conf 0.0 and PP1 inh counter 2.7.
Screening Cc1cc[n+](CC[n+]2ccc(C)cc2)cc1 returned STK33 inh -0.8, PP1 inh -1.9, Dyrk1A ADPGlo 10.0, HIF act -4.1 and PP5 primary 2.9.
For Cn1c(SCC(=O)N2c3ccccc3CCc3ccccc32)nnc1-c1ccc(O)cc1 the results were STK33 inh -0.5, PP1 inh -3.6, Dyrk1A ADPGlo 0.3, HIF act -0.7, PP5 primary 9.7*, PP5 conf -3.9 and PP1 inh counter -6.1.
Cn1nnnc1NCc1cccc(Cl)c1Cl was read as STK33 inh -0.1, PP1 inh 0.7, Dyrk1A ADPGlo 10.7, HIF act -1.0, PP5 primary 14.6*, PP5 conf -1.2 and PP1 inh counter -3.1.
Screening CSC1=NSC2=NC(=O)/C(=C\c3cccs3)C(=N)N12 returned STK33 inh 1.4, PP1 inh -1.5, Dyrk1A ADPGlo -0.7, HIF act 2.8 and PP5 primary -0.7.
For O=C(N/N=C/c1cc(Cl)c(O)c(Cl)c1)c1cc2c(ccc3ccccc32)o1 the results were STK33 inh -0.3, PP1 inh 11.1, Dyrk1A ADPGlo 15.7, HIF act 0.2 and PP5 primary 3.8.
For Cn1c(SCC(=O)c2ccccc2)nnc1-c1ccc(O)cc1 the results were STK33 inh 1.9, PP1 inh -1.4, Dyrk1A ADPGlo -3.3, HIF act 1.2 and PP5 primary 1.6.
`Cc1cc(S(=O)(=O)N2CCCCC2CCNC(=O)C(=O)NCc2cccnc2)ccc1F` (stereo not drawn) gave STK33 inh -1.7, PP1 inh -4.4, Dyrk1A ADPGlo -0.5, HIF act 0.2 and PP5 primary -1.6.
For CCOC(=O)CN1C(=N)N(c2nc(NC(C)C)nc(OC)n2)CC1=O the results were STK33 inh -0.2, PP1 inh 0.9, Dyrk1A ADPGlo 0.4, HIF act -0.9 and PP5 primary 2.1.
`COc1cc(C(=O)COC(=O)c2ccc([N+](=O)[O-])o2)cc(OC)c1OC` gave STK33 inh -1.4.
O=C(O)c1nnn(-c2cc(C(F)(F)F)cc(C(F)(F)F)c2)c1-c1ccccc1 was read as STK33 inh 12.4, PP1 inh 4.5, HIF act -1.2, PP5 primary 19.9*, PP5 conf -2.3 and PP1 inh counter -2.1.
For COc1cc([N+](=O)[O-])cc(/C=N/NC(=O)c2cc(C)nc3ccccc23)c1O the results were STK33 inh -1.1, PP1 inh 4.4, HIF act 2.8 and PP5 primary -1.3.
